# Source: PubChem (National Center for Advancing Translational Sciences (NCATS))
# DRD3 agonist – activates the human D3 dopamine receptor | max activation, % | D3R DiscoveRx beta-arrestin cells, luminescence, 90 min | P35462 | actives 0.58% (n = 410,000); in the data active means max activation above about 30%; further: 0% is about no effect
# Target sequence (P35462 whole entry, looked up): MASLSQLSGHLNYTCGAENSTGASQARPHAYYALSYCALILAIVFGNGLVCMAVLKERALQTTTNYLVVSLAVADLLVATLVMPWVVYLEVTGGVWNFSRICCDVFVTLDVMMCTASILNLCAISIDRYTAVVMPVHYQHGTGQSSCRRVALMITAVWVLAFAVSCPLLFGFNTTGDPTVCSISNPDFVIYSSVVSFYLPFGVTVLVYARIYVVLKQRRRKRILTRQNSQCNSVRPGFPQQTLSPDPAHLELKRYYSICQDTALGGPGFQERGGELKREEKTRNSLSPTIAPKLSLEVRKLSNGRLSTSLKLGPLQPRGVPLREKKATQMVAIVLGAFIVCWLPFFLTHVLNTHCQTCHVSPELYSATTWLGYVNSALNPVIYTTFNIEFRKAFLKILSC
#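 Cells at 1500/well, incubated overnight, then treated with pinned compounds (dopamine as control) for 90 min at 37 degrees C. DiscoveRx reagent added for 30 - 60 minutes at room temperature; luminescence read.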
# SW480 rerep – induces DNA re-replication in SW480 colon adenocarcinoma cells. SW480 DNA re-replication, Hoechst DNA content imaging, 48 h. Potency, µM (titrated, usually from 46.1 µM), without a hit: at the highest dose re-replication activation, most hits filed as activators. actives 1.8% (n = 340,000). AID 624297; further: potency means the concentration at half of the fitted maximal effect; % of control where 0% means no effect; nearly all actives have a fitted effect of over 55% in size
#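 Treated cells incubate 48 hr (37 C, 5% CO2), are stained 40 min with Hoechst, and nuclear fluorescence is enumerated; a rise in nuclei with high DNA signal marks re-replication.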
# D3 antag – D3 dopamine receptor (human) antagonism | max response, negative = inhibition, % | D3R cells, DiscoveRx beta-arrestin luminescence, antagonist mode; active compounds read low | P35462 | actives 2.5% (n = 360,000); in the data active means max response below about -50%; inconclusive means no clear call, values can overlap the other calls; further: on the % scale 0 is the no-effect control and ±100 the full control effect
#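 Cells expressing the human receptor were seeded at 1500 cells/well, incubated overnight at 37 degrees C in 5% CO2, then exposed to library compounds with dopamine controls for 90 minutes at 37 degrees C before luminescent detection.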
# KB-V1 cytotox – KB-V1 MDR subline cytotoxicity | Potency, µM (highest dose often 46.1 µM), actives largely listed as cytotoxic | AID 1347076 | actives 3.4% (n = 400,000) | KB-V1 MDR cells viability, CellTiter-Glo, 72 h; further: potency means the concentration at half of the fitted maximal effect; on the % scale 0 is the no-effect control and ±100 the full control effect; nearly all actives have a fitted effect of over 60% in size
#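 Potencies derive from concentration-effect curves fitted to normalized luminescence (CellTiter-Glo) of KB-V1 cells treated for 72 h at 37 degrees C in phenol-red-free DMEM containing 10% FBS.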
# MCF10A rereplic – inducers of DNA re-replication in MCF 10A breast cells. Potency, µM (series often up to 46.1 µM), for the others: at the highest dose activity, positive = re-replication, actives largely listed as activators. MCF 10A DNA re-replication, Hoechst nuclear intensity, 48 h. actives 2.9% (n = 350,000). AID 624296; further: potency means the concentration at half of the fitted maximal effect; % of control where 0% means no effect; nearly all actives have a fitted effect of over 50% in size
# KB-3-1 cytotox – KB-3-1 parental cell cytotoxicity | KB-3-1 viability, CellTiter-Glo ATP luminescence, 72 h | Potency, µM (series often up to 46.1 µM), actives largely listed as cytotoxic | actives 1.4% (n = 400,000); further: potency means the concentration at half of the fitted maximal effect; on the % scale 0 is the no-effect control and ±100 the full control effect; nearly all actives have a fitted effect of over 60% in size
#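 Cytotoxicity in the drug-sensitive parental line KB-3-1 was scored as loss of CellTiter-Glo luminescence following 72 h incubation with compound. Values come from curve fitting of normalized concentration-response data.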
# Active calls of the source: *; i = inactive; ? = inconclusive; nt = no result given. Hits are enriched below; roughly 8.9% of the tested compounds scored in any of these assays. Unless noted, the call rests on the fitted dose curve; in most records, active means well fitted curve in the direction sought with a large enough effect; inconclusive means small, poorly fitted or top-dose-only effect, or another doubt; inactive means no such curve, though single readings can be large; an effect the other way counts as inactive or inconclusive.
SMILES,DRD3 agonist,SW480 rerep,D3 antag,KB-V1 cytotox,MCF10A rereplic,KB-3-1 cytotox
CCNC(=O)NCCCOc1cccc(CN2CCCCC2)c1,-19,nt,nt,nt,nt,nt
COc1ccc(N2CCN(S(=O)(=O)c3ccc(CC(C)C)cc3)CC2)cc1,3,nt,nt,i,nt,i
COc1cc(NC(=O)Cn2nc3c(cc2=O)CC(C)CC3)cc(OC)c1OC (configuration not stated),-6,nt,nt,nt,nt,nt
CCOc1nc(-c2ccccc2)ccc1-c1noc(COC)n1,-2,?,20,23µM*,24%,i
COc1ccc2[nH]c3c(c2c1)CCN1C(=O)N([C@@H](C)C(=O)NCc2ccc(C)cc2)C(=O)[C@]31C,31*,12%,2,?,-6%,i
C/C(=N/NC(=O)c1nnn(-c2nonc2N)c1-c1ccccc1)c1ccc2c(c1)OCO2,0,-16%,-10,i,-1%,i
O=C(CCNC(=O)c1ccc(Br)cc1)NC1CCCCCC1,-6,-1%,-16,16µM*,8%,i
COc1cccc(NC(=O)Cn2c(=O)n(-c3ccc(CC(=O)NCC4CCCO4)cc3)c(=O)c3ccccc32)c1 (configuration not stated),-2,nt,nt,?,nt,i
COC(=O)CSc1nc2sc3c(c2c(=O)n1-c1ccc(C)cc1)CC(C(C)C)OC3 (configuration not stated),-4,nt,nt,i,nt,i
CCC(Sc1nncn2c1cc1oc(C)cc12)C(=O)Nc1ccc(F)cc1 (configuration not stated),5,nt,nt,nt,nt,nt
CCn1c(=O)c2cc(C(=O)Nc3cccc(C(F)(F)F)c3)sc2c2ccccc21,0,nt,nt,i,nt,i
O=C(CSc1cc(Cl)ccc1Cl)NC1CCCc2ccccc21 (configuration not stated),1,?,-10,i,?,i
CCCc1nc(SCc2cc(=O)c3ccc(C)c(C)c3[nH]2)n[nH]1,-9,nt,nt,i,nt,i
Cc1nnc(SCC(=O)NC(=O)Nc2ccc3c(c2)OCCO3)s1,-11,0%,-70*,i,2%,i
C[C@H](NC(=O)[C@@H]1CSC2c3ccccc3C(=O)N21)C(=O)NCc1c(F)cccc1Cl (some centres not stated),11,-3%,9,i,7%,i
CC1CCN(S(=O)(=O)c2ccc(C(=O)Nc3nc4ccc(F)cc4s3)cc2)CC1,-1,nt,nt,i,nt,i
N#Cc1c(-c2ccccc2)cc2nc3ccccc3n2c1N,1,5%,1,i,12µM*,i
COC(=O)c1cccc(NC(=O)CSc2nc3cccnc3n2C)c1,5,0%,24,18µM*,23%,i
COc1cc(CNCc2ccccc2)c(Br)cc1OC1CCCC1,-18,6%,-62*,i,?,i
O=C(NCCc1ccccc1)c1nnc(Cc2cccc(F)c2)o1,-11,nt,nt,i,nt,i
NC(=O)c1c(NC(=O)c2ccc([N+](=O)[O-])o2)sc2c1CCCC2,-5,1.5µM*,-50*,?,2.6µM*,16µM*
CNC1CC(N)[C@H](O)[C@@H](O[C@@H]2OC(CO)C3OC4(OC(C(N)CO)C(O)C(O)C4O)O[C@@H]3[C@H]2O)C1O (some centres not stated),nt,-1%,nt,nt,28%,nt
O=C(COC(=O)c1cccc(Br)c1)NC1CCCCCCC1,-3,nt,-13,i,nt,i
CC(C)NC(=O)c1sc2nc(-c3cccs3)cc(-c3cccs3)c2c1N,1,?,?,i,3.7µM*,i
CC(C)(C)c1cc(CN(CCO)CCO)c(O)c(C(C)(C)C)c1,-12,-8%,0,i,?,i
CC1CCN(C(=O)CCN2C(=O)/C(=C/c3cccs3)SC2=S)CC1,5,5.8µM*,20,?,23µM*,?
CC(=O)Nc1ccc(N=Cc2nc(-c3ccc(C)cc3)oc2O)cc1,-4,-1%,1,i,1%,i
